Assay results from PubChem BioAssay AID588814 (The Scripps Research Institute Molecular Screening Center, 2011).
About 1,200 (0.33%) of roughly 360,000 compounds were called active. The entries come from a sample that favours actives as a whole. Values without a mark were called inactive.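 Rule for the calls: active = activation above the run's mean compound activation plus 3 SD (cut at about 16% in these data); inactive = the rest.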

These molecules were tested against Muscarinic acetylcholine receptor M1 (Homo sapiens) (UniProt P11229) (assay: human M1 muscarinic receptor agonists, primary screen, Fluo-8 calcium fluorescence, CHO-K1 cells, HTS (AID 588814;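 note: peak over basal fluorescence ratio within a 140 s kinetic read after compound addition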)). Details: CHO-K1 hM1, Fluo-8 calcium fluorescence, agonist mode; at 3 µM; stronger effect = higher value; 0% DMSO, 100% acetylcholine EC100.
Sequence of Muscarinic acetylcholine receptor M1 (Homo sapiens) (P11229 whole entry, looked up): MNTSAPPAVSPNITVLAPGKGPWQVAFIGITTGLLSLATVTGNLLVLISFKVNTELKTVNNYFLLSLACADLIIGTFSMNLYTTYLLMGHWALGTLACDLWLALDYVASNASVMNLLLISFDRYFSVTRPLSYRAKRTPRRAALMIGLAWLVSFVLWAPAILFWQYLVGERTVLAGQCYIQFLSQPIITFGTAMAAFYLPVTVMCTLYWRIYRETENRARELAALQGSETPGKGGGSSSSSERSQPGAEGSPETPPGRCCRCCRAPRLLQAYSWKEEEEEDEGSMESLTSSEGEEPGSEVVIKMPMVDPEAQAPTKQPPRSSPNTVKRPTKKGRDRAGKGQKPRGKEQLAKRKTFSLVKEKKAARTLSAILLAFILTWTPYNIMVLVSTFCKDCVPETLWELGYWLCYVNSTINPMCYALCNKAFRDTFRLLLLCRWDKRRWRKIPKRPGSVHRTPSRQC
In the case of `O=C(N/N=C/c1ccsc1)c1cc(O)cc(O)c1`, the activation is reported as -1.35%.
In the case of `C=CCn1c(SCc2c(C(=O)OC)sc(N)c2C(=O)OC)nnc1-c1ccc(Cl)cc1`, the activation is reported as 0%.
`O=C1CCN(CCc2ccccc2)CCN1CCOc1ccccc1` gave an activation of -5.27%.
Molecule `Cc1cc(NC(=O)CSc2nc3c(cc2C#N)CCCCC3)no1` has an activation of -4.15%.
For `CCS(=O)(=O)n1nc(-c2ccccc2)nc1SCc1ccccc1`, the activation was -2.07%.
Work on `O=C(c1cnccn1)N1CCN(S(=O)(=O)c2cccc(Cl)c2)CC1` yielded an activation of -0.88%.
In the case of `c1ccc2c(c1)OCC(CNc1ncnc3nc[nH]c13)O2` (configuration not stated), the activation is reported as 134% (active).
For `CCOc1c(N2CCCCC2)c(=O)c1=O`, the activation was -7.26%.
Molecule `CC(=O)Nc1cccc(C(=O)OCC(=O)c2ccc3c(c2)OCO3)c1` has an activation of 6.09%.
For `CCOC(=O)C1CCCN(CCSc2ccc(C)cc2)C1` (configuration not stated), the activation was -6.73%.
In the case of `CN(C(=O)COC(=O)c1ccc(Br)o1)c1c(N)n(Cc2ccccc2)c(=O)[nH]c1=O`, the activation is reported as -3.72%.
For `CCOC(=O)C1CCCN(C(=O)c2cccc3ccccc23)CC1` (configuration not stated), the activation was -0.09%.
`Cc1ccc(S(=O)(=O)NCc2nc3ccccc3c(=O)n2N)cc1` showed an activation of -0.65%.
`CCOc1ccc(S(=O)(=O)N2CCC(C(=O)NCC(=O)Nc3cccc(Cl)c3C)CC2)cc1` was tested, and the activation was -2.79%.
In the case of `COc1ccc(C2/C(=C(/O)c3ccc4c(c3)CC(C)O4)C(=O)C(=O)N2Cc2ccncc2)cc1` (configuration not stated), the activation is reported as -3.47%.
For `O=S1(=O)C[C@@H](N2CCN(CCO)CC2)[C@H](COCc2ccccc2)N1`, the activation was 17.3% (active).
Molecule `CCc1ccc(NC(=O)N2CCc3ccccc3C2)cc1` has an activation of -5.56%.
For `Cc1ccc(NS(=O)(=O)c2cc3c(cc2Br)NC(=O)CO3)cc1C`, the activation was 21.6% (active).
`CCOC(=O)N(Cc1ccccc1)C1CC1` was tested, and the activation was -2.66%.
`COc1cccc(CNC(=O)c2nnn(CC(=O)Nc3cc(Cl)ccc3C)c2N)c1` gave an activation of 2.49%.
For `Cc1cc(Br)cn2c(Cc3ccsc3)c(-c3ccc(C#N)cc3)nc12`, the activation was -1.39%.
Molecule `CC(C)N(C(=O)Cn1cc(SCC(=O)N2CCCC2)c2ccccc21)C(C)C` has an activation of -6.14%.
In the case of `CN(CC(=O)NCCc1ccc(S(N)(=O)=O)cc1)CC(=O)Nc1ccc(Cl)cc1`, the activation is reported as -1.41%.
With `CCOc1ccc(NS(=O)(=O)c2ccc(C(=O)NCC(c3ccccc3OC)N3CCCC3)cc2)cc1` (configuration not stated) the activation was 22.7% (active).
`O=C1C(=O)N(CC2COc3ccccc3O2)c2ccccc21` (configuration not stated) was tested, and the activation was 39.1% (active).
`Cc1ccc(C(=O)NC2CCN(C(=O)Nc3ccccc3Cl)CC2)cc1` gave an activation of -1.42%.
Work on `COc1ccc(CNC(=O)CN(C(=O)c2csnn2)c2cnc3ccccc3c2)cc1` yielded an activation of -11.5%.
`CCc1nc2ccc(C(=O)Nc3ccc(OC)c(OC)c3)cn2c1N(C)C(=O)c1cccc(OC)c1` gave an activation of -2.95%.
With `COc1ccc(C(=O)NC(=S)NNC(=O)c2c(-c3ccccc3)noc2C)cc1` the activation was 44.6% (active).
In the case of `Cc1cc(C)c(S(=O)(=O)N2CCC(C(=O)OCc3c(C)noc3C)CC2)c(C)c1`, the activation is reported as -3.3%.
`CCOc1ccc(CCNC(=O)COC(=O)c2c(OC)cccc2OC)cc1OCC` gave an activation of 0.68%.
With `O=C(CN(Cc1ccccc1)C(=O)CCC(=O)Nc1ccccn1)NCCc1ccccc1` the activation was -5.06%.
With `CCOc1ccc(Cn2nnc(C(=O)NCc3ccccc3)c2N)cc1` the activation was 41% (active).
With `CCCOc1ccc(F)cc1-c1cc(C(=O)NCc2ccc(F)cc2)[nH]n1` the activation was -7.18%.
`O=C(Nc1cccc2c1CCCC2)C1CCN(C(=O)NC2CCCCC2)CC1` was tested, and the activation was -2.08%.
With `CCOC(=O)C1(Cc2cccc(OC)c2)CCCN(S(=O)(=O)c2cccnc2)C1` (configuration not stated) the activation was -1.49%.
For `COc1ccc(C)cc1-n1nnnc1SCc1nc2ccccc2c(=O)[nH]1`, the activation was 16.2% (active).
Molecule `FC(F)Oc1ccccc1C1CC(c2ccc(Br)s2)Nc2ncnn21` (configuration not stated) has an activation of 0.72%.
For `CC(C)Cn1c(CCC(=O)O)ccc1-c1cccs1`, the activation was -4.32%.
For `O=C(Nc1ccc(Cl)cc1)N1CCc2[nH]c3ccccc3c2C1`, the activation was 21.6% (active).
For `COCCNc1cc(-c2ccccc2)nc2cc(-c3cccc(F)c3)nn12`, the activation was -4.59%.
In the case of `COC(=O)c1cc(C(=O)NC(C)C2CC3CCC2C3)cc([N+](=O)[O-])c1` (configuration not stated), the activation is reported as -7.37%.
With `Cc1ccc(/C=C/C(=O)OCC(=O)NCc2ccc(Cl)cc2)o1` the activation was -3.98%.
`CCN(CC)c1ccc(C2C3CCCCC3(O)CCN2CC(=O)Nc2ccccc2)cc1` (configuration not stated) gave an activation of -4.34%.
For `CCC(C(=O)Nc1ccc(C(C)C)cc1)c1ccccc1` (configuration not stated), the activation was 29.4% (active).
`CCCCNC(=O)CCn1c(=O)c2ccccc2n(Cc2cc(C)ccc2C)c1=O` gave an activation of -4.41%.
Work on `O=S(=O)(c1cccs1)N1CCN(CCOc2ccccc2)CC1` yielded an activation of -2.7%.
`CC(=O)Nc1cccc(-c2ccnc3c2CC(C)(C(=O)NCc2ccccc2)O3)c1` (configuration not stated) showed an activation of -0.77%.
With `O=S(=O)(Nc1ccc(Cl)cn1)c1cnc(Cl)c(Br)c1` the activation was -0.28%.
For `NS(=O)(=O)c1ccc(NC(=O)COC(=O)c2c3c(nc4ccccc24)/C(=C\c2ccc4c(c2)OCO4)CCC3)cc1`, the activation was 62.8% (active).
`CCc1nc2ccc(C(=O)Nc3cccc(OC)c3)cn2c1N(CCC(C)C)CCN(C)C` was tested, and the activation was 29.4% (active).
`Cn1cc(C2OC(=O)c3ccccc32)c2ccccc21` (configuration not stated) was tested, and the activation was 0.52%.
Work on `CCOC(=O)N1CCN(C(=O)c2nn(-c3ccc(C)cc3)c(=O)c3c2c2ccccc2n3C)CC1` yielded an activation of -4.51%.
Molecule `CCOc1ccccc1NC(=S)NC(=O)CCc1ccccc1` has an activation of -3.2%.
For `CCOC(=O)[C@H]1[C@H]2COc3cc(OC)ccc3[C@@H]2N2C(=O)N(c3ccc(Br)cc3)C(=O)[C@@]12C`, the activation was -5.08%.
For `N#C/C(=C/c1ccc(N2CCCCC2)o1)C(=O)NCCc1c[nH]c2ccccc12`, the activation was 28.4% (active).
In the case of `CN(CCO)C(=O)c1nc[nH]c1C(=O)N(C)Cc1ccccc1`, the activation is reported as -4.9%.
